Measured values from the supplement of paper PMC11732987, “Enantioselective OTUD7B fragment discovery through chemoproteomics screening and high-throughput optimisation” (Communications Chemistry, 2025).

Experiments:
Test in all cases: log2 ratio of Biotin-Ahx-Ub-VS probe labelling (fragment/DMSO); higher = less target engagement (more negative = stronger competition), active = hit call of the paper (q ≤ 0.05, log2 ratio ≤ -1)
Conditions in all cases: compound concentration: 200 uM; treatment time: 3 h
[1] = biological target: T1, USP19 (UniProt O94966)
T1 sequence (whole entry): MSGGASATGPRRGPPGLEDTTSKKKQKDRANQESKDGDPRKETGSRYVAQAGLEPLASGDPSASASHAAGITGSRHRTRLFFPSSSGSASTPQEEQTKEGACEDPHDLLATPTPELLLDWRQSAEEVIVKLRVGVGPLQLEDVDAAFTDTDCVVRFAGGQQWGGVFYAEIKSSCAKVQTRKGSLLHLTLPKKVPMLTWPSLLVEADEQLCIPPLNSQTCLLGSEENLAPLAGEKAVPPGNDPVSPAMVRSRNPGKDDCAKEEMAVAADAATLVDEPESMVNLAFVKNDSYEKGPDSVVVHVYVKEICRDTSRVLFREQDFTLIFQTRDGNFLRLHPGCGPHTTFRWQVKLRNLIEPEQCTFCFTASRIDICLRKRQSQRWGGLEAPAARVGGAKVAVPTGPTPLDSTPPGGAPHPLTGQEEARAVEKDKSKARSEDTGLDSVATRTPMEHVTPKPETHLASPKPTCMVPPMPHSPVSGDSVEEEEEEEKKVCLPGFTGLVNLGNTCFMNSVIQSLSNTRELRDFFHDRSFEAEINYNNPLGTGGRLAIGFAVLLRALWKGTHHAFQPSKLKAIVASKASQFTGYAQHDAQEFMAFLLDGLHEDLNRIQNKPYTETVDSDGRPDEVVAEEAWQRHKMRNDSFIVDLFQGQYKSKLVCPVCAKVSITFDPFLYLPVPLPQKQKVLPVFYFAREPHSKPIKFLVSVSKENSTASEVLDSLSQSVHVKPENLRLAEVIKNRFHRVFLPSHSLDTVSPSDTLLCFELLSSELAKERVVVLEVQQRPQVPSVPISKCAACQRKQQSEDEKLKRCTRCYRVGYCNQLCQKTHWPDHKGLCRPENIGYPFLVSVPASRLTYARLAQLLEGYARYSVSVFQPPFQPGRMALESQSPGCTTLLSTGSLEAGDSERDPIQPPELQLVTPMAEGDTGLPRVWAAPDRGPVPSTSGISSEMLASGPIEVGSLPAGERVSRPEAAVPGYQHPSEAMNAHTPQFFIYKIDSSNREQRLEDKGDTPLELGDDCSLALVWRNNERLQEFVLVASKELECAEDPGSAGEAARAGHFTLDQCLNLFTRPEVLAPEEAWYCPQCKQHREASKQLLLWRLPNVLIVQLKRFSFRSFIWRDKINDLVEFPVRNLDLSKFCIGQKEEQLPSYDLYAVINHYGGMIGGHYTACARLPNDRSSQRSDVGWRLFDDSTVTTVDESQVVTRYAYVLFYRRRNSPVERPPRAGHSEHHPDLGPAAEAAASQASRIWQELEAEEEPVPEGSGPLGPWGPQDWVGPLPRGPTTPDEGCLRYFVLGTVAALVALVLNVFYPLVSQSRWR
Method in brief: (§1)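 HEK293T lysate in Tris/CHAPS/IGEPAL buffer with protease inhibitors (495 µg per sample) was given fragment at 200 µM or vehicle for 3 h, in triplicate. It then received Biotin-Ahx-Ub-VS at 0.5 µM final for 1 h. Labelled DUBs were NeutrAvidin-enriched, digested with LysC and trypsin, and run by diaPASEF LC-MS/MS. Values are average log2 fragment/vehicle ratios by unpaired t-test on global-median-normalised Spectronaut quantities of proteins with ≥2 unique peptides.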

[2] = biological target: T2, USP22 (UniProt Q9UPT9)
T2 sequence (whole entry): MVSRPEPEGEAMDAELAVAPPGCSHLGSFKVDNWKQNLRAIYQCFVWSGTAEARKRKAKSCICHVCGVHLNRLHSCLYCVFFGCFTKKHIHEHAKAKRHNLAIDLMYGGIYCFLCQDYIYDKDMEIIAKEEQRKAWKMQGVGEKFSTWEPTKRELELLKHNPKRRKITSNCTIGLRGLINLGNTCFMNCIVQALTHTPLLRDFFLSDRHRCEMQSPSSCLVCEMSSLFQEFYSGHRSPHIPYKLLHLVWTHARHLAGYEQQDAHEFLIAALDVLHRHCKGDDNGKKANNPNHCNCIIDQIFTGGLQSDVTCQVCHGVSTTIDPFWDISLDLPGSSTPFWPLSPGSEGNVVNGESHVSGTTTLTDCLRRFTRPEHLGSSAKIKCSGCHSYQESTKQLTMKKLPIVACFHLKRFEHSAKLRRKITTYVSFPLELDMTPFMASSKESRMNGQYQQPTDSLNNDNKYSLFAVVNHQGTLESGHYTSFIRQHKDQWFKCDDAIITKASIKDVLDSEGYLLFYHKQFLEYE
Method in brief: as §1

[3] = biological target: USP24 (UniProt Q9UPU5)
Method in brief: as §1

[4] = biological target: T3, USP25 (UniProt Q9UHP3)
T3 sequence (whole entry): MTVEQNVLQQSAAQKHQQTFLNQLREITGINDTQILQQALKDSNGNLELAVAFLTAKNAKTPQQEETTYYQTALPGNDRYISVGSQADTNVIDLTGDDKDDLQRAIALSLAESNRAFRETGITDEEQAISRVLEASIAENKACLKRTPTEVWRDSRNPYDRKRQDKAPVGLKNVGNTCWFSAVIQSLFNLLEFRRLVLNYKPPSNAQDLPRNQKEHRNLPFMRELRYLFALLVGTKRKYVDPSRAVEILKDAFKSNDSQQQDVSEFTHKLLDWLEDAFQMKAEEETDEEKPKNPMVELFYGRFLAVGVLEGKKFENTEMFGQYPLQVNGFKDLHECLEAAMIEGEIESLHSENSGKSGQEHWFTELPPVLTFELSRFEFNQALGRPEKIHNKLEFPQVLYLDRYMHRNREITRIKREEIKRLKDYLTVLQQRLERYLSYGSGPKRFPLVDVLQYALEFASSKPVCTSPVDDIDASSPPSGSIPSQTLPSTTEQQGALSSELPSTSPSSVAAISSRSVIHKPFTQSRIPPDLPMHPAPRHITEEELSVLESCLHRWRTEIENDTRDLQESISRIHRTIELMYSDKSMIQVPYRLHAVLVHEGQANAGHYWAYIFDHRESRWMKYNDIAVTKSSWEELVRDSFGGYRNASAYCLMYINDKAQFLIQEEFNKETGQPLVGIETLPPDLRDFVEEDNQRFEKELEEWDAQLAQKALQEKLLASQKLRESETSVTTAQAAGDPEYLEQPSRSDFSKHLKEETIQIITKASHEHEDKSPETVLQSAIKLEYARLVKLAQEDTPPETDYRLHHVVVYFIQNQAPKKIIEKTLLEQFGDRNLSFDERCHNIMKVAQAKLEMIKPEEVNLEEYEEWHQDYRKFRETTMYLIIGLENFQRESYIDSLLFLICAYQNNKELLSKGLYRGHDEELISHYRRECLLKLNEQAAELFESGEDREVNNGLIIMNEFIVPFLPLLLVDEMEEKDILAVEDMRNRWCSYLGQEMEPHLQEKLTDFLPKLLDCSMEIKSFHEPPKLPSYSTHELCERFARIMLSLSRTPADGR
Method in brief: as §1

[5] = biological target: T4, USP28 (UniProt Q96RU2)
T4 sequence (whole entry): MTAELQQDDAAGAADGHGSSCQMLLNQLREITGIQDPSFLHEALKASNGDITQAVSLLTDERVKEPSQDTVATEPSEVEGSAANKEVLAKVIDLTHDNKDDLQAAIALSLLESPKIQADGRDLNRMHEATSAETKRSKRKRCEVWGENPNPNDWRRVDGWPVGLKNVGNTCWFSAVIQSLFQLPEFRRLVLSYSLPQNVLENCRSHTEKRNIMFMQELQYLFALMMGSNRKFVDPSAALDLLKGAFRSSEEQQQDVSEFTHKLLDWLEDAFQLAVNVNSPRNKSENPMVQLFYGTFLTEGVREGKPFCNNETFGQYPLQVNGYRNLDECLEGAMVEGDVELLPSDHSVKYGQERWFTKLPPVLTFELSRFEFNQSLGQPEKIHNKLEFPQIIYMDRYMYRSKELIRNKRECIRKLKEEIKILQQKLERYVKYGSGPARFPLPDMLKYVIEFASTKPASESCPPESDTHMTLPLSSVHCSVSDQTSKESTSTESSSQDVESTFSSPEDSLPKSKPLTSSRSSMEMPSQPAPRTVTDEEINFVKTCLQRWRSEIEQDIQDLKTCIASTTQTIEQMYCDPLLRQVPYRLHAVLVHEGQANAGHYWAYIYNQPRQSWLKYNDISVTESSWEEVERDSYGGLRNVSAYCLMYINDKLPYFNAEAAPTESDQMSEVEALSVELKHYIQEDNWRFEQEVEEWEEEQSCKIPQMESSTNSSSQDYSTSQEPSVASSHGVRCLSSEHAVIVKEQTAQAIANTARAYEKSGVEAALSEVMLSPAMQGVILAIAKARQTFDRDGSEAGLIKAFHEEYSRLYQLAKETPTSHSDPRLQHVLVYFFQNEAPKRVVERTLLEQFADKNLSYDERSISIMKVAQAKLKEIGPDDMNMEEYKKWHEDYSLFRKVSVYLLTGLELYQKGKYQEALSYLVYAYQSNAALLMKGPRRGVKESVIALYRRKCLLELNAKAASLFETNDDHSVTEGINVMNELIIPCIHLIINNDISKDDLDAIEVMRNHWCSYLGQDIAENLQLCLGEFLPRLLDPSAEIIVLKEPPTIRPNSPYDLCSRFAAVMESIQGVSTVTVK
Method in brief: as §1

Measured: log2 ratio of Biotin-Ahx-Ub-VS probe labelling

USP24, sequence (Q9UPU5 whole entry): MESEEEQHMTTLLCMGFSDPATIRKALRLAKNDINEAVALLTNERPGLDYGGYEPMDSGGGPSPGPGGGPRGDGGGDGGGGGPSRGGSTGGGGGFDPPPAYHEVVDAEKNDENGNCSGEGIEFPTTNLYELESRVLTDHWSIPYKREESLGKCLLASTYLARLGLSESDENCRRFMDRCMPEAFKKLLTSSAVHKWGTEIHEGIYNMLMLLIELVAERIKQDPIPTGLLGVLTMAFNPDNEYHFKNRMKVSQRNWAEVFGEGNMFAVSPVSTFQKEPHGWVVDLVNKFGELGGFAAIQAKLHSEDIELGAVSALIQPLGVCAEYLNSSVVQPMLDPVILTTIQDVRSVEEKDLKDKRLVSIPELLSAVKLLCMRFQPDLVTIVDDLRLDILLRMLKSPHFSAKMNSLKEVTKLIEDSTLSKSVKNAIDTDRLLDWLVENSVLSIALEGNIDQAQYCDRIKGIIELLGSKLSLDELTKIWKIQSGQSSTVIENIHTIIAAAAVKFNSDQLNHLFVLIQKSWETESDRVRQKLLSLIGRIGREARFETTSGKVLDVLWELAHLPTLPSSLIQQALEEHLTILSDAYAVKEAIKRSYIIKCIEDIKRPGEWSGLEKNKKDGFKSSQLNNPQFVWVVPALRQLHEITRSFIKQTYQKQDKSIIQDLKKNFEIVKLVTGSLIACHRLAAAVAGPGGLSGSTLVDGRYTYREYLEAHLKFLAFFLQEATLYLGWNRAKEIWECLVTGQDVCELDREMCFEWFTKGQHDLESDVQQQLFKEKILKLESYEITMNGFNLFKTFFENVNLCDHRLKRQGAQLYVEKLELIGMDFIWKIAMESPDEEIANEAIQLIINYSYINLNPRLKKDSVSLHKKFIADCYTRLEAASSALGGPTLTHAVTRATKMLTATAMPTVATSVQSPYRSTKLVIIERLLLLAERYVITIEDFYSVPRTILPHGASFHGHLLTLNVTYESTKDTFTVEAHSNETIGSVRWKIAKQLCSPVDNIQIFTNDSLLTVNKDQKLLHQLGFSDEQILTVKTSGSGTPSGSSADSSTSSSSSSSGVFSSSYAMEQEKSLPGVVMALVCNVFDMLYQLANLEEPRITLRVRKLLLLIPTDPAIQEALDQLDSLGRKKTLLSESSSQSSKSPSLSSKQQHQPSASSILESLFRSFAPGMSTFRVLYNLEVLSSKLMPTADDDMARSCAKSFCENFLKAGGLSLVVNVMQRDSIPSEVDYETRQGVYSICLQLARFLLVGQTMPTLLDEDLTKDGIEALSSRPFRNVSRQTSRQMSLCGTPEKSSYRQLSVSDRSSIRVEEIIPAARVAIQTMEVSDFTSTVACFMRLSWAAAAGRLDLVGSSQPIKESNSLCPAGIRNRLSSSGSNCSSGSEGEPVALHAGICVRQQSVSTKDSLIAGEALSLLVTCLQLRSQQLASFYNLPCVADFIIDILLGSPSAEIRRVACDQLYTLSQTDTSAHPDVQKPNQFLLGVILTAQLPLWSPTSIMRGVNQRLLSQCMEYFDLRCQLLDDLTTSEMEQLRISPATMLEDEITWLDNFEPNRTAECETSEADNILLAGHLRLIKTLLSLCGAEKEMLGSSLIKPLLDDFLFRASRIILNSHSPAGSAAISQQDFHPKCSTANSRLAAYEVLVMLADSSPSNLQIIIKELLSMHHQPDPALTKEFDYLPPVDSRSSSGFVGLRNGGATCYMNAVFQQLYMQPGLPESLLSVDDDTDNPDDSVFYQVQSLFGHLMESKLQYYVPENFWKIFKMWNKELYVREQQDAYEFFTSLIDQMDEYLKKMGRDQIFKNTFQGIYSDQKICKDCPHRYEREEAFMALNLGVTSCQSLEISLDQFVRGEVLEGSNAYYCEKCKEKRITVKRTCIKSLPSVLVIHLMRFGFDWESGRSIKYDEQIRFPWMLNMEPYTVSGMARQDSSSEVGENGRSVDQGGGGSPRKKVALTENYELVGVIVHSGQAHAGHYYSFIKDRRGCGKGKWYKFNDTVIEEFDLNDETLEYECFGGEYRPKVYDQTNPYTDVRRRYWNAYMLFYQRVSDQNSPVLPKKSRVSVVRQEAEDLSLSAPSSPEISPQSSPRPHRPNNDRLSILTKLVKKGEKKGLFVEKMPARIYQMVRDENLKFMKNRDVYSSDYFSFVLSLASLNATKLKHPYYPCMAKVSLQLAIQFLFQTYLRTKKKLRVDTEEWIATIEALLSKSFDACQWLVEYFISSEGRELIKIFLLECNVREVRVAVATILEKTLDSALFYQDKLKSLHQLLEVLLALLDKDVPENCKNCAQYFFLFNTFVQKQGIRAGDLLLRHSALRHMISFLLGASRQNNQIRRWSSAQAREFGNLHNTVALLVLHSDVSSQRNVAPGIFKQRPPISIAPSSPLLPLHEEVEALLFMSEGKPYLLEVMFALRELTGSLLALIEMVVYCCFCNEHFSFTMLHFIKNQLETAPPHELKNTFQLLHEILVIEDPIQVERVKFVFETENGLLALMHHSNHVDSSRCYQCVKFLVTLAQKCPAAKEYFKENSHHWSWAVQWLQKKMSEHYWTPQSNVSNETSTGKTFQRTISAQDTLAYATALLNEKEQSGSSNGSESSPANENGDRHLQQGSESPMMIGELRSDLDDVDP

O=C(CCl)N1CCC2(CCC(O)CC2)CC1
inactive: [1] 0.0572 | [2] -0.145 | [3] -0.133 | [4] -0.0651 | [5] -0.372
